From the supplement of paper PMC10515830
Where a name gives a salt, the structure may show the parent alone.

Columns and labels:
Details in all cases: 10 µM; exposure time 6 h
[1] = tested on: Danio rerio larvae (5 dpf); assay: difference in excitability vs DMSO (percentage points); higher = more excitable than DMSO
Method in brief: (§1)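 In 96-well plates, 48 wild-type zebrafish larvae aged 5 dpf per compound received 100 µL egg water with library compound at 10 µM final for 6 h. Three hours into this, a 3-h programme of moving lines and 100 ms, 400Hz tones ran at 28.5 ℃ while plates were photographed every 6 s. Z-LaP Tracker scored the behaviours, and each is given as the compound mean minus the vehicle control mean in percentage points.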

[2] = tested on: Danio rerio larvae (5 dpf); assay: difference in startle response vs DMSO (percentage points); higher = stronger startle than DMSO
Method in brief: as §1

[3] = tested on: Danio rerio larvae (5 dpf); assay: difference in activity during first hour vs DMSO (percentage points); higher = more activity than DMSO
Method in brief: as §1

[4] = tested on: Danio rerio larvae (5 dpf); assay: difference in habituation to acoustic stimuli vs DMSO (percentage points); higher = more habituation than DMSO
Method in brief: as §1

[5] = tested on: Danio rerio larvae (5 dpf); assay: difference in combined optomotor response to red, green and blue moving lines vs DMSO (percentage points); higher = stronger optomotor response than DMSO
Method in brief: as §1

Structure (SMILES)	difference in excitability [1]	difference in startle response [2]	difference in activity during first hour [3]	difference in habituation to acoustic stimuli [4]	difference [5]
CCCCCCCCCC(=O)N[C@@H](Cc1c[nH]c2ccccc12)C(=O)N[C@H](CC(N)=O)C(=O)N[C@@H](CC(=O)O)C(=O)N[C@@H]1C(=O)NCC(=O)N[C@@H](CCCN)C(=O)N[C@@H](CC(=O)O)C(=O)N[C@H](C)C(=O)N[C@@H](CC(=O)O)C(=O)NCC(=O)N[C@H](CO)C(=O)N[C@@H]([C@H](C)CC(=O)O)C(=O)N[C@@H](CC(=O)c2ccccc2N)C(=O)O[C@@H]1C [Daptomycin]	12	1.46	7.99	-6.5	6.83
NC(=O)C(c1ccccc1)(c1ccccc1)[C@@H]1CCN(CCc2ccc3c(c2)CCO3)C1 [Darifenacin (hydrobromide)]	15.5	-9.95	-4.6	-3.27	-6.74
C[C@H]1C[C@@H]2[C@H]([C@@H](O)C[C@@]3(C)[C@H]2CC[C@]3(O)C(=O)CO)[C@@]2(C)C=CC(=O)C=C12 [Methylprednisolone]	2.35	0.227	10.3	-3.19	9.29
COc1ccc(CC2c3cc(OC)c(OC)cc3CC[N+]2(C)CCC(=O)OCCCCCOC(=O)CC[N+]2(C)CCc3cc(OC)c(OC)cc3C2Cc2ccc(OC)c(OC)c2)cc1OC (stereo not given) [Atracurium (besylate)]	5.62	-4.13	-9.46	-3.02	-3.83
CN1CC2c3ccccc3Oc3ccc(Cl)cc3C2C1 (racemic) [(±)-Asenapine]	15.8	-0.436	46.3	-12.3	-1.19
COc1ccc(C[C@@H](C)NC[C@H](O)c2ccc(O)c(NC=O)c2)cc1 [Arformoterol (tartrate)]	10.3	-8.57	39	-7.89	-2.14
CC(c1cc2ccccc2s1)N(O)C(N)=O (stereo not given) [Zileuton]	3.87	-0.493	-3.58	-0.832	6
CC(C)OC(=O)CCC/C=C\C[C@@H]1[C@@H](/C=C/[C@@H](O)COc2cccc(C(F)(F)F)c2)[C@H](O)C[C@@H]1O [Fluprostenol isopropyl ester]	7.89	-1.38	5.82	8.61	7.99
NC(=O)OCC(COC(N)=O)c1ccccc1 [Felbamate]	-5.58	2.01	9.63	-0.648	2.98
CCCCCCOC(=O)NC(=N)c1ccc(NCc2nc3cc(C(=O)N(CCC(=O)OCC)c4ccccn4)ccc3n2C)cc1 [Dabigatran etexilate]	7.34	2.07	-7.27	0.895	2.07
CCc1c(C)[nH]c2c1C(=O)C(CN1CCOCC1)CC2 (stereo not given) [Molindone (hydrochloride)]	4.99	-3.27	-7.67	-1.62	-2.83
C[C@H](Nc1ncnc2nc[nH]c12)c1cc2cccc(Cl)c2c(=O)n1-c1ccccc1	-1.93	2.84	12.8	2.7	8.44
COCCCC/C(=N\OCCN)c1ccc(C(F)(F)F)cc1 [Fluvoxamine (maleate)]	13.2	-1.76	-21.1	-3.73	5.3
Nc1nc(Cl)nc2c1ncn2[C@H]1C[C@H](O)[C@@H](CO)O1 [Cladribine]	-6.72	-0.563	-3.5	-0.582	8.45
CCOC(=O)[C@H](CCc1ccccc1)N[C@@H](C)C(=O)N1Cc2ccccc2C[C@H]1C(=O)O [Quinapril (hydrochloride)]	-1.99	-2.06	12.4	-0.155	2.4
COc1ccc(-c2ccc3cc(C(=O)O)ccc3c2)cc1C12CC3CC(CC(C3)C1)C2 [Adapalene]	-8.45	3.9	-0.172	-5	3.86
NNC(=O)c1ccncc1 [Isoniazid]	6.63	4.93	12.7	-2.52	6.66
NC(N)=Nc1nc(CSCC/C(N)=N/S(N)(=O)=O)cs1 [Famotidine]	-2.4	-1.19	-7.05	6.6	-3.11
Cc1cnc(C(=O)NCCc2ccc(S(=O)(=O)NC(=O)NC3CCCCC3)cc2)cn1 [Glipizide]	0.585	1.17	-9.11	5.88	8.81
C[C@]12C=CC(=O)N[C@@H]1CC[C@@H]1[C@@H]2CC[C@]2(C)[C@@H](C(=O)Nc3cc(C(F)(F)F)ccc3C(F)(F)F)CC[C@@H]12 [Dutasteride]	18.8	-0.713	22.4	-8.39	-3.79
O=C(O)C(=O)O.[NH-][C@@H]1CCCC[C@H]1[NH-].[Pt+2] [Oxaliplatin]	-8.81	2.6	-6.68	11.3	1.69
COc1ccc(C(=O)CC(=O)c2ccc(C(C)(C)C)cc2)cc1 [Avobenzone]	3.84	-2.54	-6.34	4.35	-2.39

Structure (SMILES)	difference in excitability [1]	difference in startle response [2]	difference in activity during first hour [3]	difference in habituation to acoustic stimuli [4]	difference [5]
COc1cc(Nc2ncc(F)c(Nc3ccc4c(n3)N(COP(=O)(O)O)C(=O)C(C)(C)O4)n2)cc(OC)c1OC [R788 (sodium salt)]	4.23	4.11	7.65	-1.65	2.43
O=C(O)CCCCCCCC(=O)O [Azelaic Acid]	1.68	4.07	-2.89	4.6	6.08
CCS(=O)(=O)N1CC(CC#N)(n2cc(-c3ncnc4[nH]ccc34)cn2)C1 [Baricitinib]	7.57	-3.92	10.9	-5.36	5.99
CC(C)N1CCN(c2ccc(OCC3COC(Cn4cncn4)(c4ccc(Cl)cc4Cl)O3)cc2)CC1 (stereo not given) [Terconazole]	18	-1.46	2.36	-6.11	0.243
C[C@]12CC[C@@H]3c4ccc(O)cc4CC[C@H]3[C@@H]1CC[C@@H]2O [17β-Estradiol]	14.6	-4.36	-22.1	-4.38	-11.6
COc1cc2nc(N3CCN(C(=O)C4COc5ccccc5O4)CC3)nc(N)c2cc1OC (stereo not given) [Doxazosin (mesylate)]	25	8.69	7.65	-8.22	-5.73
Clc1ccc(COC(Cn2ccnc2)c2ccc(Cl)cc2Cl)cc1 (stereo not given) [Econazole (nitrate)]	7.22	-9.26	-22.1	-11.9	-16.9
Clc1ccccc1C(c1ccccc1)(c1ccccc1)n1ccnc1 [Clotrimazole]	-0.151	4.37	-19.1	-10.2	-12.6
COc1cc2nc(N3CCN(C(=O)C4CCCO4)CC3)nc(N)c2cc1OC (stereo not given) [Terazosin (hydrochloride)]	18.5	10.8	-10.2	1.1	13.9
CN(C)[C@@H]1C(O)=C(C(N)=O)C(=O)[C@@]2(O)C(O)=C3C(=O)c4c(O)cccc4[C@@](C)(O)[C@H]3[C@H](O)[C@@H]12 [Oxytetracycline]	-1.74	-1.21	20.6	5.81	-0.914
COc1cccc2c1C(=O)c1c(O)c3c(c(O)c1C2=O)C[C@@](O)(C(=O)CO)C[C@@H]3O[C@H]1C[C@H](N)[C@@H](O)[C@H](C)O1 [Epirubicin (hydrochloride)]	9.14	0.312	-7.5	5.65	1.76
CC(C)c1c(C(=O)Nc2ccccc2)c(-c2ccccc2)c(-c2ccc(F)cc2)n1CC[C@@H](O)C[C@@H](O)CC(=O)O [Atorvastatin (calcium salt hydrate)]	2	-0.915	-6.37	-0.794	-0.114
C[N+]1(C)CCC(OC(=O)C(O)(c2ccccc2)C2CCCC2)C1 (stereo not given) [Glycopyrrolate]	-0.597	-8.53	7.84	-7.11	-2.89
C[C@H]1CN(C[C@H](Cc2ccccc2)C(=O)NCC(=O)O)CC[C@@]1(C)c1cccc(O)c1 [Alvimopan]	3.61	0.764	-3.96	3.02	-3.48
CCN[C@H]1C[C@H](C)S(=O)(=O)c2sc(S(N)(=O)=O)cc21 [Dorzolamide (hydrochloride)]	-4.82	-3.95	4.07	2.29	3.26
COc1cccc2c1C(=O)c1c(O)c3c(c(O)c1C2=O)C[C@@](O)(C(C)=O)C[C@@H]3O[C@H]1C[C@H](N)[C@H](O)[C@H](C)O1 [Daunorubicin (hydrochloride)]	19.8	4.36	-3.27	5.5	-1.09
Clc1ccc(COC(Cn2ccnc2)c2ccc(Cl)cc2Cl)c(Cl)c1 (stereo not given) [Miconazole (nitrate)]	9.53	-10.9	-23.5	-11.4	-18.4
C[N+](C)(C)CC=O [Betaine Aldehyde (chloride)]	7.5	1.56	10.1	-0.929	4.79
CN(C)c1nc(N(C)C)nc(N(C)C)n1 [Altretamine]	-0.899	-2.53	-6.9	-1.7	0.893
COc1nc(N)nc2c1ncn2[C@@H]1O[C@H](CO)[C@@H](O)[C@@H]1O [Nelarabine]	19.6	1.82	-4.45	-0.162	2.02
O=C(c1ccc(F)c(F)c1Nc1ccc(I)cc1F)N1CC(O)([C@@H]2CCCCN2)C1 [Cobimetinib]	22.7	-2.69	0.0371	0.214	2.37
